Reference: PubChem BioAssay (NCI)
Compounds without any hit were thinned out: in the full panel of roughly 79,000, 15% have a hit. Calls of active or inactive are those of the source. No stated cut-off is given here; in the data, active means growth inhibition above about 70%; inactive means the rest.

How the values were obtained:
[1] = NCI Yeast Anticancer Drug Screen. Data for the rad50 strain (AID 155);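 further: 0% = growth of vehicle-only cultures of the same strain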; conditions: S. cerevisiae rad50 strain growth inhibition; at 50.0 µM; active compounds read high
How it was run: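 Growth of the mutant yeast was measured after compound exposure and referenced to vehicle-treated cultures.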

[2] = NCI Yeast Anticancer Drug Screen. Data for the mec2-1 strain (AID 157); conditions: S. cerevisiae mec2-1 strain, at 50.0 µM, active compounds read high
How it was run: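 Cells of the genetically defined mec2-1 yeast strain are incubated with test compound. Inhibition of growth is calculated against vehicle-treated controls.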

[3] = NCI Yeast Anticancer Drug Screen. Data for the sgs1 mgt1 strain (AID 161);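 further: 0% = growth of cultures given vehicle only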; conditions: S. cerevisiae sgs1 mgt1 strain, at 50.0 µM, active compounds read high
How it was run: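 Genetically altered yeast, compound exposure, growth inhibition relative to vehicle.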

[4] = NCI Yeast Anticancer Drug Screen. Data for the cln2 rad14 strain (AID 165);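 further: 0% = growth equal to vehicle treated cultures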; conditions: S. cerevisiae cln2 rad14 strain, at 50.0 µM, active compounds read high
How it was run: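 The screen exposed genetically defined yeast (cln2 rad14) to test compounds and scored growth inhibition relative to vehicle-treated controls.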

[5] = NCI Yeast Anticancer Drug Screen. Data for the bub3 strain (AID 167); conditions: S. cerevisiae bub3 mutant strain, at 50.0 µM, active compounds read high
How it was run: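 Whole-cell yeast assay. The mutant strain was incubated with compounds, and growth inhibition was determined by comparison with vehicle-treated cells.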

[6] = NCI Yeast Anticancer Drug Screen. Data for the mlh1 rad18 strain (AID 175); conditions: S. cerevisiae mlh1 rad18 strain growth inhibition; at 50.0 µM; active compounds read high
How it was run: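 Compound-treated yeast growth, normalised to vehicle controls. Strain bears defined DNA repair mutations.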

Measured: growth inhibition

CC1(C)C(=O)C(=Cc2ccco2)C1=O
inactive: [1] -18.9% | [2] 0.85% | [3] -23.4% | [4] 3.2% | [5] -14.2% | [6] 13%

CCCc1cc(=O)oc2c3c(cc(OC(C)C)c12)O[C@H](C)[C@H](C)[C@@H]3O
inactive: [1] 3.55% | [2] 0.15% | [3] -10.8% | [4] -1.45% | [5] -7.6% | [6] 18.8%

O=C1/C(=C/c2ccc(Cl)c(Cl)c2)CCC/C1=C\c1ccc(Cl)c(Cl)c1
inactive: [1] 30.4% | [2] -5.85% | [3] 2.7% | [4] 2.95% | [5] -3.7% | [6] 1.2%

Brc1cccc2ccc3ccccc3c12
inactive: [1] 23.2% | [2] 19% | [3] 29.1% | [4] 8.25% | [5] 32%
active: [6] 75.7%

Cc1[nH]c2ccccc2c(=O)c1-c1ccccc1
inactive: [1] -12.2% | [2] -14.2% | [3] -5.25% | [4] -38% | [5] 0.35% | [6] -35.8%

Cc1nccc2c3ccccc3n(S(=O)(=O)O)c12
inactive: [1] -4.7% | [2] 26.1% | [3] 11.4% | [4] 55% | [5] -5.95% | [6] 9%

CC(C)=NNC(=O)Nc1cccc(C)c1C
inactive: [1] 9.35% | [2] 15.2% | [3] -7.2% | [4] -47.3% | [5] -9.85% | [6] -6.7%

CCCC(=O)OC(C)COc1ccccc1 (stereo not drawn)
inactive: [1] 31.4% | [2] 5.8% | [3] 21.3% | [4] -21.4% | [5] 13.4% | [6] 22.4%

O=C(O)C(CSC(c1ccccc1)(c1ccccc1)c1ccccc1)NSc1ccccc1[N+](=O)[O-] (stereo not drawn)
active: [1] 96.2% | [2] 97.2% | [3] 97.7% | [4] 96.5% | [5] 95.6% | [6] 97.8%

NC1=C(O)/C(=N/NS(=O)(=O)c2ccccc2)C(c2cccc(Cl)c2)O1 (stereo not drawn)
inactive: [1] 30.4% | [2] 23.4% | [3] 48.5% | [4] 13.8% | [5] 11.7% | [6] 21.7%

COC1=NCc2ccccc2-c2ccccc21
inactive: [1] -16.1% | [2] -21.2% | [3] -17.9% | [4] 8.55% | [5] 27.5% | [6] -28.9%

COc1ccc2c(c1)C(=O)[C@@](Nc1ccc(C=O)cc1)(OC)[C@@](OC)(c1ccc([N+](=O)[O-])cc1)O2
inactive: [1] 9.3% | [2] -3.05% | [3] 29.9% | [4] 2.3% | [5] -9.45% | [6] 12.4%

O=C1C2C(C(=O)N1c1cccc3ccccc13)C1(Cl)C(Cl)=C(Cl)C2(Cl)C1(Cl)Cl (stereo not drawn)
active: [1] 91% | [2] 93.7% | [3] 94.6% | [4] 91.5% | [5] 89.3% | [6] 94.5%

O=C(O)C(Cc1c[nH]c2ccccc12)Nc1ccc([N+](=O)[O-])cc1[N+](=O)[O-] (stereo not drawn)
inactive: [1] -27.7% | [2] -3.95% | [3] 13.8% | [4] -10.7% | [5] 3.6% | [6] 7.55%

O=C(CC1=Nc2nnc(-c3nnc4n3C(=O)C(CC(=O)C3CC3)=N4)n2C1=O)C1CC1
inactive: [1] -10% | [2] 2.95% | [3] -5.25% | [4] -16.6% | [5] -4.8% | [6] -3.8%

C/C(=N\Nc1ccccc1Br)c1cccc(/C(C)=N/Nc2ccccc2Br)n1
inactive: [1] -21.6% | [2] -1.55% | [3] -6.1% | [4] -11.6% | [5] 2.75% | [6] 6.2%

CC(=O)Oc1ccc(C2COc3cc(OC(C)=O)c(OC(C)=O)cc3C2)cc1 (stereo not drawn)
inactive: [1] 21.2% | [2] 31.6% | [3] 43% | [4] 9.4% | [5] 49.6% | [6] 37.5%

CC(=O)OCC1OC(n2c(-c3ccccc3)c(N=Nc3ccccc3)c(C)c(C#N)c2=S)C(OC(C)=O)C(OC(C)=O)C1OC(C)=O (stereo not drawn)
inactive: [1] -14% | [2] -17.4% | [3] -20.2% | [4] 11.5% | [5] 2.55% | [6] 9.75%
